# Test results: PubChem BioAssay (NCATS)
# Inconclusive results are not listed. Active and inactive are the calls of the source. The call rests on the fitted dose curve; in most records, active means well fitted inhibition curve with a large enough effect; inconclusive means small, poorly fitted or top-dose-only effect; inactive means no such curve, though single readings can be large or run the other way.
# Test: Primary qHTS for inhibitors of La Crosse Virus (LACV) - induced cell death in SH-SY5Y cells (AID 1508616);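 further: top concentration of the series differs between compounds; higher means more rescue of cells from virus-induced death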
# Conditions: SH-SY5Y LACV cytopathicity rescue, ATP luminescence, 6 d; series mostly up to 9.63 µM
# Outline: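 Cytopathicity rescue screen: compounds pinned onto SH-SY5Y cells, which are then infected with LACV (MOI 0.01) and held 6 days at 37C. Percent activity is scaled between infected DMSO control and uninfected DMSO control.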
row,SMILES,outcome
1,S=C(NC1CCCCC1)N1CCC(c2cnc[nH]2)CC1,inactive
2,CCCCCCCCc1ccc(O)cc1,inactive
3,Cn1cnc(CCN)c1,inactive
4,NC(CCP(=O)(O)O)C(=O)O (stereo not drawn),inactive
5,O=C(O)[C@@H]1CCN1,inactive
6,NCCc1c[nH]c2ccccc12,inactive
7,Cc1nccc2c1[nH]c1ccccc12,inactive
8,O=C(O)CC[N+](=O)[O-],inactive
9,C[C@]12N[C@H](Cc3ccccc31)c1ccccc12,inactive
10,O=C(Cc1ccc(Cl)c(Cl)c1)N1CCCCC1CN1CCCC1 (stereo not drawn),inactive
11,NC(N)=NOCCC(N)C(=O)O (stereo not drawn),inactive
12,CCCCc1ccc(C(=O)O)nc1,inactive
13,Clc1cnc(Oc2ccc(Oc3ncc(Cl)cc3Cl)cc2)c(Cl)c1,inactive
14,COc1cc(C(O)CN)ccc1O (stereo not drawn),inactive
15,CNCCc1c[nH]c2ccc(O)cc12,inactive
16,O=C1C(I)=CC(=C(c2cc(I)c(O)c(I)c2)c2ccccc2C(=O)O)C=C1I,inactive
17,ClC1=C(Cl)[C@]2(Cl)[C@@H]3[C@@H]4C[C@@H]([C@H]5O[C@@H]45)[C@@H]3[C@@]1(Cl)C2(Cl)Cl,inactive
18,CCCN1CCC[C@H](c2cccc(O)c2)C1,inactive
19,CS(=N)(=O)CC[C@H](N)C(=O)O (stereo partly drawn),inactive

row,SMILES,outcome
1,NC1CC1c1ccccc1 (stereo not drawn),inactive
2,CCCN(CCC)[C@@H]1CCc2ccc(O)cc2C1,inactive
3,Oc1ccc2c3c1O[C@H]1[C@@H](O)C=C[C@H]4[C@@H](C2)NCC[C@@]341,inactive
4,C[C@]12CCC3C(CC[C@H]4C[C@H](O)CC[C@]34C)C1CC[C@@H]2C(=O)CO (stereo partly drawn),inactive
5,NC(=O)CN1CC(O)CC1=O (stereo not drawn),inactive
6,C[C@@H]1O[C@H](C[N+](C)(C)C)C[C@H]1O,inactive
7,CCCN1CCO[C@@H]2c3cc(O)ccc3OC[C@H]21,inactive
8,C[C@@H](N)Cc1cnc[nH]1,inactive
9,O=C(O)Cc1cnc[nH]1,inactive
10,CS(=O)(=O)c1ccc(C(=O)C2C(=O)CCCC2=O)c([N+](=O)[O-])c1,inactive
11,CN[C@@H](C)[C@H](O)c1ccccc1,inactive
12,CC(=O)[C@H]1CCC2C3CC[C@H]4C[C@H](O)CC[C@]4(C)C3CC[C@@]21C (stereo partly drawn),inactive
13,CN1C2CCC1CC(OC(=O)c1cc(Cl)cc(Cl)c1)C2 (stereo not drawn),inactive
14,CC(C)Oc1cccc(NC(=O)c2ccccc2C(F)(F)F)c1,inactive
15,O=C1CCCN1CC#CCN1CCCC1,inactive
16,COc1nn(CSP(=S)(OC)OC)c(=O)s1,inactive
17,C#CCOC(=O)C1=CCCN(C)C1,inactive
18,CN[C@@H]1C[C@@H](c2ccc(Cl)c(Cl)c2)c2ccccc21,inactive
19,C[N+]1(C)C2CCC1CC(OC(=O)C(CO)c1ccccc1)C2 (stereo not drawn),inactive
